ChEMBL document CHEMBL1157539, “Thousands of chemical starting points for antimalarial lead identification” (Nature, 2010)

Assays:
Format in all cases: functional
Plasmodium falciparum [1] = assay: GSK_TCMDC: Inhibition of Plasmodium falciparum 3D7 in whole red blood cells, using parasite LDH activity as an index of growth. Test compounds present at 2uM
Plasmodium falciparum [2] = assay: GSK_TCMDC: Inhibition of Plasmodium falciparum Dd2 in whole red blood cells, using parasite LDH activity as an index of growth. Test compounds present at 2uM
HepG2 = assay: GSK_TCMDC: Percent inhibition of human HepG2 cell line. Test compounds present at 10uM.

Compound | Inhibition (Plasmodium falciparum [1]) [%] | Inhibition (Plasmodium falciparum [2]) [%] | Inhibition (HepG2) [%]
COc1ccc2nccc(NC(=O)C3CCC(NCc4cnc(SC)c([N+](=O)[O-])c4)CC3)c2n1.Cl (configuration not stated) | 89 | 44 | 8
COc1cc(CCN(C)Cc2ccc(OC)c(OC)c2)ccc1NC(=O)c1cccc2c(O)c3cccc(F)c3nc12 | 100 | 26 | 14
OC(CNC1CCCCC1)Cn1c2ccccc2c2ccccc21 (configuration not stated) | 97 | 92 | 11
CCOc1ccc(Br)cc1/C=C/C(=O)Nc1ccc(C2CCN(C)CC2)cc1 | 100 | 71 | 30
Cc1cc(Nc2c(C(N)=O)cnc3cc(-c4ccoc4)ccc23)ccc1N1CCN(C)CC1.Cl | 100 | 100 | 7
CN1CCc2cc(NS(=O)(=O)c3ccc(-c4ccc(Cl)cc4)cc3)c(OCCCN3CCCCC3)cc2CC1.Cl | 100 | 100 | 91
C=CCOC(=O)N1CCC(CNCc2cccc(-c3cccc(-c4nc5ccccc5[nH]4)c3)c2)C1.O=C(O)C(F)(F)F (configuration not stated) | 100 | 46 | 16
Cc1cccc2nc(-c3ccc(-c4cccc(NC(=O)COc5ccccc5C(N)=O)c4)s3)[nH]c12 | 99 | 19 | 80
Cc1cc(N[C@@H](Cc2ccccc2)C(=O)Nc2ccccc2)nc(NCCc2cccnc2)n1.O=C(O)C(F)(F)F | 95 | 57 | 32
CCCC(C(=O)OCCNC)(c1ccccc1)c1ccccc1.Cl | 98 | 96 | 7
CN(Cc1cccc(F)c1)C1CCN(c2cc(NC(=O)c3ccc(F)cc3)ccn2)C1.O=C(O)C(F)(F)F (configuration not stated) | 83 | 14 | 7
COc1ccc(-c2ccc(NC(=O)c3cccc(Cl)c3)cc2)cc1CN1CCC(O)CC1.O=C(O)C(F)(F)F | 100 | 12 | 15
CC(=O)NCCNCc1cccc(C(=O)NCc2cccc(C(F)(F)F)c2)c1 | 95 | 0 | 1
CC1CCC(C(C)C)C(OC(=O)CSc2nnc3c(n2)[nH]c2ccccc23)C1 (configuration not stated) | 88 | 74 | 0
CC(C)N1CCN(CCCCNc2c3ccccc3nc3ccccc23)CC1.Cl | 100 | 0 | 38
O=C(/C=C/c1ccc(C(F)(F)F)cc1)NCCCCCN1CCCN(C(=O)Nc2ccc(F)c(Cl)c2)CC1 | 100 | 33 | 33
O=C(/C=C/c1ccc(Cl)cc1)NCCCCCN1CCCC(C(=O)Nc2ccc(Cl)c(Cl)c2)C1 (configuration not stated) | 96 | 3 | 27
CN1CCN(c2ccnc3ccc(NC(=O)Cc4ccc(-c5ccncc5)c5ccccc45)cc23)CC1 | 100 | 100 | 32
CCc1nnc2sc(-c3cccc(NC(=O)c4ccc(OC)c(Cl)c4)c3)nn12 | 92 | 55 | 3
CCCC(C)Nc1nc(C)cc(N[C@@H](Cc2ccccc2)C(=O)Nc2ccc(OC)cc2)n1.O=C(O)C(F)(F)F (some centres not stated) | 100 | 72 | 24
CCOc1ccc(C(=O)Nc2cc3c(c(C(F)(F)F)c2)CCNC3)cc1Cl.Cl | 91 | 1 | 4
CNS(=O)(=O)Cc1ccc(Nc2nccc(Nc3cccc4c3cnn4C(=O)Nc3ccccc3)n2)cc1 | 89 | 5 | 45
CC1SC(=S)NC1C(=O)O (configuration not stated) | 94 | 0 | 3
CC(C)(C)NC(=O)COC(=O)c1c2c(nc3ccccc13)C(=Cc1ccc3c(c1)OCO3)CCC2 | 90 | 82 | 7
O=C(/C=C/c1cccs1)NCC(NCCCNc1cc(=O)c2ccccc2[nH]1)c1cc(Br)cc(Br)c1 (configuration not stated) | 100 | 58 | 0
COc1ccc2ncc(F)c(CCN3CC4CCCC4(CNCc4ccc5c(n4)NC(=O)CS5)C3)c2n1.Cl (configuration not stated) | 87 | 28 | 18
COc1ccc(-c2csc(NC(=O)CCC(=O)O)n2)cc1OC | 94 | 0 | 63
Cc1cc(C)nc(-n2[nH]c(C)c(Cc3ccc(C(C)(C)C)cc3)c2=O)n1 | 88 | 61 | 0
CC(C)CNCc1ccc(-c2ccc(CN(CCCN3CCN(C)CC3)C(=O)/C=C/c3ccccc3)cc2)cc1.O=C(O)C(F)(F)F | 99 | 93 | 57
